Over roughly 16,000 sequences, “rpm ratio (pull-down/input)” has its median near 0.5; the highest 2% begin near 5.5. What follows is part of a selection rich in the highest values, with near analogues and random picks from the rest.

The assay concerns the target T1, MBP-FoxP3dN (Mus musculus, UniProt Q99JB6 188-423).
T1 sequence: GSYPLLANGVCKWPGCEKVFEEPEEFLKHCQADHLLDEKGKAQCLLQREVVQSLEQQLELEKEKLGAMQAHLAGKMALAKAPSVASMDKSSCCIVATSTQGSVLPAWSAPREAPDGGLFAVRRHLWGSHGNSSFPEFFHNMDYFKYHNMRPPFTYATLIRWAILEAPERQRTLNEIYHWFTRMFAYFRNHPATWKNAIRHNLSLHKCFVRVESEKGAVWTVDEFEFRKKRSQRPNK
Nature of the assay: PD-seq (MBP pull-down with sequencing); 20 mM Tris-HCl pH 7.5, 100 mM NaCl, 1.5 mM MgCl2, 0.4 uM protein, 0.1 uM dsDNA library, 30 min, room temperature, amylose pull-down; high values mean tight binding. The note with it: protein: recombinant; tags: His6-MBP; chain copies: 2; dsDNA, one strand shown. Put shortly:
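E. coli-expressed mouse FoxP3 or FoxP1 fragment, N-terminus removed and tagged with His6-MBP, was used at 0.4 µM against 0.1 µM of a Klenow-filled degenerate double-stranded DNA library. After 30 min at room temperature in Tris pH 7.5 buffer with NaCl and MgCl2, complexes were pulled down on amylose resin and washed three times. Binding is pull-down over input reads-per-million enrichment from pooled replicates of the proteinase K-released, PCR-barcoded, Illumina-sequenced DNA.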
Take “GATGATTGTTCTCCCAGCTGATGAATTTGGTGAGTCGAGTAAACAAATTTTCCTAATCTTTCTGTTCAAGCGCCATCTAC”: the binding signal was 0.814 RPM ratio (pull-down/input).

As for “GATGATTGTTCTCCCAGCTGATGAATTGCCGCCATCGAGTAAACAAATTTTCCTAATCTTTCTGTTCAAGCGCCATCTAC”, the binding signal is 2.97 RPM ratio (pull-down/input).

With “GATGATTGTTCTCCCAGCTGATGAATTTTTGCTGTCGAGTAAACAAATTTTCCTAATCTTTCTGTTCAAGCGCCATCTAC”, the binding signal was 0.548 RPM ratio (pull-down/input).

Consider “GATGATTGTTCTCCCAGCTGATGAATTTGAGTTATCGAGTAAACAAATTTTCCTAATCTTTCTGTTCAAGCGCCATCTAC”, for which the binding signal is 0.953 RPM ratio (pull-down/input).

Turning to “GATGATTGTTCTCCCAGCTGATGAATTGCTCCAATCGAGTAAACAAATTTTCCTAATCTTTCTGTTCAAGCGCCATCTAC”, the binding signal was 0.467 RPM ratio (pull-down/input).

For “GATGATTGTTCTCCCAGCTGATGAATTTTGAGCATCGAGTAAACAAATTTTCCTAATCTTTCTGTTCAAGCGCCATCTAC”, the binding signal was 0.906 RPM ratio (pull-down/input).

Turning to “GATGATTGTTCTCCCAGCTGATGAATTTGTTTACTCGAGTAAACAAATTTTCCTAATCTTTCTGTTCAAGCGCCATCTAC”, the binding signal is 6.49 RPM ratio (pull-down/input).

For the sequence “GATGATTGTTCTCCCAGCTGATGAATTTGCTTGTTCGAGTAAACAAATTTTCCTAATCTTTCTGTTCAAGCGCCATCTAC”, the binding signal was 6.99 RPM ratio (pull-down/input).

In the case of “GATGATTGTTCTCCCAGCTGATGAATTTTGTATATCGAGTAAACAAATTTTCCTAATCTTTCTGTTCAAGCGCCATCTAC”, the binding signal is 7.43 RPM ratio (pull-down/input).

For “GATGATTGTTCTCCCAGCTGATGAATTTCGCCACTCGAGTAAACAAATTTTCCTAATCTTTCTGTTCAAGCGCCATCTAC”, the binding signal was 5.74 RPM ratio (pull-down/input).

On to “GATGATTGTTCTCCCAGCTGATGAATTGTATCTTTCGAGTAAACAAATTTTCCTAATCTTTCTGTTCAAGCGCCATCTAC”, for which the binding signal was 1.68 RPM ratio (pull-down/input).

“GATGATTGTTCTCCCAGCTGATGAATTTATTATTTCGAGTAAACAAATTTTCCTAATCTTTCTGTTCAAGCGCCATCTAC”: the binding signal was 5.57 RPM ratio (pull-down/input).

On to “GATGATTGTTCTCCCAGCTGATGAATTGTGGCGTTCGAGTAAACAAATTTTCCTAATCTTTCTGTTCAAGCGCCATCTAC”, for which the binding signal is 2.54 RPM ratio (pull-down/input).

Consider “GATGATTGTTCTCCCAGCTGATGAATTCGTGCCATCGAGTAAACAAATTTTCCTAATCTTTCTGTTCAAGCGCCATCTAC”, for which the binding signal was 2.18 RPM ratio (pull-down/input).

For the sequence “GATGATTGTTCTCCCAGCTGATGAATTTTTGCATTCGAGTAAACAAATTTTCCTAATCTTTCTGTTCAAGCGCCATCTAC”, the binding signal was 6.58 RPM ratio (pull-down/input).

As for “GATGATTGTTCTCCCAGCTGATGAATTTGTATCCTCGAGTAAACAAATTTTCCTAATCTTTCTGTTCAAGCGCCATCTAC”, the binding signal was 5.4 RPM ratio (pull-down/input).

“GATGATTGTTCTCCCAGCTGATGAATTCTGTTGGTCGAGTAAACAAATTTTCCTAATCTTTCTGTTCAAGCGCCATCTAC”: the binding signal was 5.56 RPM ratio (pull-down/input).

“GATGATTGTTCTCCCAGCTGATGAATTAGGCAAATCGAGTAAACAAATTTTCCTAATCTTTCTGTTCAAGCGCCATCTAC”: the binding signal was 0.601 RPM ratio (pull-down/input).

As to “GATGATTGTTCTCCCAGCTGATGAATTTATTTGATCGAGTAAACAAATTTTCCTAATCTTTCTGTTCAAGCGCCATCTAC”, the binding signal is 2.62 RPM ratio (pull-down/input).

Consider “GATGATTGTTCTCCCAGCTGATGAATTGCGCTCATCGAGTAAACAAATTTTCCTAATCTTTCTGTTCAAGCGCCATCTAC”, for which the binding signal was 1.24 RPM ratio (pull-down/input).

Turning to “GATGATTGTTCTCCCAGCTGATGAATTCGTCGTATCGAGTAAACAAATTTTCCTAATCTTTCTGTTCAAGCGCCATCTAC”, the binding signal is 1.17 RPM ratio (pull-down/input).

As for “GATGATTGTTCTCCCAGCTGATGAATTTTTCTACTCGAGTAAACAAATTTTCCTAATCTTTCTGTTCAAGCGCCATCTAC”, the binding signal is 0.279 RPM ratio (pull-down/input).

As to “GATGATTGTTCTCCCAGCTGATGAATTAAGCGCCTCGAGTAAACAAATTTTCCTAATCTTTCTGTTCAAGCGCCATCTAC”, the binding signal was 1.4 RPM ratio (pull-down/input).

For the sequence “GATGATTGTTCTCCCAGCTGATGAATTGGCCCTCTCGAGTAAACAAATTTTCCTAATCTTTCTGTTCAAGCGCCATCTAC”, the binding signal was 0.358 RPM ratio (pull-down/input).

Consider “GATGATTGTTCTCCCAGCTGATGAATTATTGTTATCGAGTAAACAAATTTTCCTAATCTTTCTGTTCAAGCGCCATCTAC”, for which the binding signal is 3.55 RPM ratio (pull-down/input).

Take “GATGATTGTTCTCCCAGCTGATGAATTGGAACCGTCGAGTAAACAAATTTTCCTAATCTTTCTGTTCAAGCGCCATCTAC”: the binding signal was 0.224 RPM ratio (pull-down/input).

For “GATGATTGTTCTCCCAGCTGATGAATTGGCGGTATCGAGTAAACAAATTTTCCTAATCTTTCTGTTCAAGCGCCATCTAC”, the binding signal was 0.566 RPM ratio (pull-down/input).

“GATGATTGTTCTCCCAGCTGATGAATTGATCATTTCGAGTAAACAAATTTTCCTAATCTTTCTGTTCAAGCGCCATCTAC”: the binding signal was 0.757 RPM ratio (pull-down/input).

On to “GATGATTGTTCTCCCAGCTGATGAATTCACGGTTTCGAGTAAACAAATTTTCCTAATCTTTCTGTTCAAGCGCCATCTAC”, for which the binding signal is 0.47 RPM ratio (pull-down/input).

Take “GATGATTGTTCTCCCAGCTGATGAATTGTGTGCGTCGAGTAAACAAATTTTCCTAATCTTTCTGTTCAAGCGCCATCTAC”: the binding signal is 2.16 RPM ratio (pull-down/input).

Take “GATGATTGTTCTCCCAGCTGATGAATTCTAAGTGTCGAGTAAACAAATTTTCCTAATCTTTCTGTTCAAGCGCCATCTAC”: the binding signal is 0.48 RPM ratio (pull-down/input).

For the sequence “GATGATTGTTCTCCCAGCTGATGAATTAGCCGGCTCGAGTAAACAAATTTTCCTAATCTTTCTGTTCAAGCGCCATCTAC”, the binding signal was 0.203 RPM ratio (pull-down/input).

Take “GATGATTGTTCTCCCAGCTGATGAATTTCTTTGTTCGAGTAAACAAATTTTCCTAATCTTTCTGTTCAAGCGCCATCTAC”: the binding signal was 2.28 RPM ratio (pull-down/input).

As to “GATGATTGTTCTCCCAGCTGATGAATTGTGACAGTCGAGTAAACAAATTTTCCTAATCTTTCTGTTCAAGCGCCATCTAC”, the binding signal was 0.817 RPM ratio (pull-down/input).

(Values after PMC12820563, “FoxP3 forms a head-to-head dimer in vivo and stabilizes its multimerization on adjacent microsatellites”.)
